This is a sample that favours compounds with a hit; in the whole collection about 11% have one here.
Pf growth 48h: P. falciparum growth inhibition at 48 hours (one generation) | 310,000 compounds, 5.9% hits | P. falciparum luciferase growth in erythrocytes, 48 h | AID 504832 | Potency, µM (titrated, usually from 28.7 µM), for inactives: at the top dose activity change, negative = inhibition, usual class: inhibitors; also: % is scaled to controls: 0 for no effect and ±100 for the full control effect
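Luciferase-expressing parasites in RBCs, 2% Hct / 0.1% parasitemia final; RPMI 1640 + 0.5% Albumax; 37 C, 5% CO2, one generation; luminescence read-out, lower signal = inhibition.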
Pf growth 96h: inhibits malaria parasite growth, 96 h | P. falciparum luciferase reporter growth, 96 h | Potency, µM (series often up to 28.7 µM), without a hit: at the top dose activity change, negative = inhibition, usual class: inhibitors | 320,000 compounds, 6.9% hits | AID 504834; also: % is scaled to controls: 0 for no effect and ±100 for the full control effect
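Luminescence readout: decreased luciferase signal marks inhibited growth of reporter-expressing P. falciparum in infected red cells (2% hematocrit, 0.05% parasitemia final), exposed to compound two generations (96 h, 37 C, 5% CO2).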
Vaccinia mCherry: vaccinia inhibition (mCherry reporter). Vaccinia virus mCherry reporter infection, fluorescence. Potency, µM (top dose mostly 36.5 µM), for the others: top-dose activity change, negative = inhibition, usual class: inhibitors. 310,000 compounds, 0.63% hits. AID 720579; calls by dose curve; tested in A549 cells; also: % is scaled to controls: 0 for no effect and ±100 for the full control effect; nearly all actives have a fitted effect of over 35% in size
VACV Venus inh: vaccinia inhibition (Venus reporter); Vaccinia virus Venus reporter expression, fluorescence; Potency, µM (doses to about 36.5 µM), inactives show at the top dose activity change, negative = inhibition, hits mostly inhibitors; 330,000 compounds, 0.46% hits; AID 720580; calls by dose curve; tested in A549 cells; also: % is scaled to controls: 0 for no effect and ±100 for the full control effect; nearly all actives have a fitted effect of over 30% in size
HCV inh: HCV inhibition; Huh7.5.1 HCVcc-Cre infection, luciferase reporter, 44 h; Potency, µM (titrated, usually from 41.8 µM), for the others: at the highest dose activity change, negative = inhibition, actives largely listed as inhibitors; 340,000 compounds, 3.4% hits; also: % is scaled to controls: 0 for no effect and ±100 for the full control effect
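Cells seeded at 1,000/well and cultured 4 h, then compounds added followed by HCVcc-Cre virus (~0.5 moi). After 44 h further culture, luciferase substrate was added, plates held 15 min at room temperature, and luminescence read for 15 sec.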
NS1 function inh: inhibitors of influenza NS1 protein function; Potency, µM (series often up to 46.1 µM), without a hit: at the highest dose activity, positive = more growth; 270,000 compounds, 0.4% hits; calls by dose curve; also: actives are rising curves; nearly all actives have a fitted effect of over 50% in size
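Growth recovery, yeast-based: influenza A NS1 expressed in S. cerevisiae causes slow growth, and suppressors are detected by OD600. The parent strain without NS1 is used as positive control.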
An asterisk follows results filed as active; i = inactive; u = inconclusive; x = no result given; [ ] = dose if it differs, or a comment. Unless noted, calls follow the shape of the dose curve; as a rule, active = well fitted inhibition curve with a large enough effect; inconclusive = small, poorly fitted or top-dose-only effect, or another doubt; inactive = no such curve, though single readings can be large or run the other way. Potency is read from the fitted curve at half-maximal effect.

SMILES | Pf growth 48h | Pf growth 96h | Vaccinia mCherry | VACV Venus inh | HCV inh | NS1 function inh
COc1ccc(N(C(=O)c2ccco2)C(C(=O)NC2CCCC2)c2ccc(N(C)C)cc2)cc1OC (stereo not given) | 13.1µM* | 101.1% | -18.7%[1.46 µM] | -10.4% | 14.5% | -6.6%
N#CCCN(CCC#N)S(=O)(=O)c1ccc(C(=O)Nc2nc(-c3ccccc3)c(C(=O)c3ccccc3)s2)cc1 | -1.1% | 5.8% | x | x | 3.5% | 6.1%
CCCc1cc(=O)n2[nH]cc(-c3ccc(Cl)cc3)c2n1 | u | u | u | u | u | 11.7%
O=C(CC1C(=O)NCCN1Cc1cccc(C(F)(F)F)c1)NCCc1cnccn1 (stereo not given) | 33.0% | 2.08µM* | -8.6% | 4.2% | 4.7% | 0.3%
COC(=O)c1ccc(N2CCN(CC(=O)c3ccc(-c4ccccc4)cc3)CC2)c([N+](=O)[O-])c1 | 11.7µM* | u | -10.5% | -4.9% | -0.3% | -58.6%
CCC(C)NC(=O)CCc1c(C)nc2c(c(C)nn2-c2ccccc2)c1C (stereo not given) | u | -16.3% | x | x | -25.7% | -0.5%
COc1cc(CCN2C(=O)c3cccc4cccc(c34)C2=O)c(S(=O)(=O)N2CCCCCC2)cc1OC | u | 2.33µM* | -14.7% | -5.5% | u | u
Cc1cccc2cc(C#N)c(NCCNC(=S)NCCCN3CCOCC3)nc12 | 10.4µM* | -16.8% | -11.0% | -21.1% | 11.2µM* | 22.5%
COc1ccc(S(=O)(=O)N2CCCCCC2)cc1C(=O)NCc1ccco1 | x | x | -10.2% | 0.0% | 7.4% | x
Nc1ccc(C(=O)Nc2ccc3nc(-c4ccncc4)[nH]c3c2)cc1 | u | 18.5% | x | x | 9.9% | 8.2%
Cc1cccc(N2N=C(C(=O)Nc3ccc(Cl)c(S(=O)(=O)N4CCOCC4)c3)CCC2=O)c1 | 11.7µM* | u | -25.7% | -17.5% | 3.4% | x
C1=C(CCNc2nnnn2-c2ccccc2)CCCC1 | 3.2% | 24.4% | x | x | -27.3% | -5.7%
CCCN(CCC)C1=CC(=[N+]2CCCC2)CC(C)(C)C1 | 1.47µM* | 0.329µM* | i | -15.6% | u | -8.2%
O=C(c1cccc(S(=O)(=O)N2CCc3ccccc32)c1)N1CCc2ccccc2C1 | -6.8% | 31.1% | x | x | u | x
Cc1cc(Cl)ccc1C(=O)C1CCCN(C(=O)/C=C/c2cnn(C)c2)C1 (stereo not given) | 8.1% | 4.15µM* | x | x | 13.5% | -3.7%
Cc1cc(C)c2nc(-c3ccccn3)cc(C(=O)Nc3ccc(S(=O)(=O)Nc4cc(C)on4)cc3)c2c1 | u | u | x | x | 12.4% | 12.9%
COc1ccc2cc3cc(C(=O)Nc4ccc5c(c4)OCCO5)oc3nc2c1 | u | -1.2% | -14.5% | -29.0% | 11.2µM* | 3.5%
COc1ccccc1NCC(O)COc1ccc(C(C)(C)C)cc1 (stereo not given) | -8.7% | 16.9% | -20.9% | -24.8% | u | 5.3%
CCOc1ccccc1NC(=O)c1cnc2n(c1=O)CCS2 | 7.4% | u | -15.8% | -9.3% | -5.5% | -13.9%
O=C(CC1C(=O)NCCN1Cc1c(F)cccc1Cl)NCCCOc1cccnc1 (stereo not given) | -15.8% | 14.7µM* | x | x | 5.0% | -8.2%
CCN1C(=O)[C@H]2[C@@H](c3ccc(-c4ccc5c(c4)OCO5)c(OC)c3)N[C@@](CC(C)C)(C(=O)OC)[C@H]2C1=O | 6.57µM* | 13.1µM* | -15.4% | u | -21.1% | x
Nn1cnnc1N/N=C/c1cc(Br)cc(Br)c1O | 0.4% | 69.5% | 8.91µM* | u | u | -66.2%
COCCCNc1nc2c(c(=O)[nH]c(=O)n2C)n1CC(O)COc1ccccc1C (stereo not given) | x | 37.9% | i | 0.1% | -2.1% | 4.6%
COc1ccc(C(C[N+](=O)[O-])c2c(-c3ccccc3)cc3ccccn23)c(OC)c1 (stereo not given) | 10.4µM* | x | -15.6% | -6.6% | 3.5% | 5.6%
COC(=O)c1cc(=O)c2c(C)nc(C(Cl)(Cl)Cl)nc2[nH]1 | 355.0% | 126.1% | -8.1% | -20.9% | 8.4% | x
SMILES | Pf growth 48h | Pf growth 96h | Vaccinia mCherry | VACV Venus inh | HCV inh | NS1 function inh
COc1ccc(C(=O)Nc2ccc(NC(=O)c3cccs3)cc2)cc1[N+](=O)[O-] | 10.6% | -11.3% | 4.8% | -6.7% | 2.5% | -2.2%
CCNc1nc(NCC)nc(N(C#N)C(C)C)n1 | -2.9% | -0.3% | i | -14.8% | -25.9% | 3.8%
O=S1(=O)N=C(Nc2ccc(S(=O)(=O)N3CCCCC3)cc2)c2ccccc21 | -11.6% | x | x | -14.1% | 11.1% | 8.7%
C/C(=N\O)c1ccc(N2C(=O)C3CC=C(Cl)CC3C2=O)cc1 (stereo not given) | i | 5.22µM* | x | x | 4.6% | 4.3%
CC(C)c1ccc(NC(=O)c2cc(S(=O)(=O)NCC3COc4ccccc4O3)ccc2F)cc1 (stereo not given) | u | 2.94µM* | -21.2% | u | u | -0.7%
COc1cc(/C=N/OCC(=O)NC2CCCCC2)ccc1OCc1ccccc1 | 15.9% | u | -0.9% | -13.6% | u | 6.3%
N#Cc1nc(-c2ccccc2Cl)oc1N1CCOCC1 | -15.8% | x | -3.2% | -22.2% | -3.0% | 2.1%
Cc1ccc(/C=N/NC(=O)Cc2ccc(O)cc2)s1 | 5.8% | 7.38µM* | x | x | 9.2% | -3.5%
COc1ccc(/C=C/C(=O)Nc2cc(S(=O)(=O)N3CCOCC3)ccc2OC)cc1 | x | x | -3.5% | -1.1% | u | x
COC(=O)C1=C(c2ccc(-c3ccccc3)c(F)c2)C[C@@H]2CC[C@H]1N2C(=O)NCCOc1ccccc1Cl | 10.4µM* | u | u | u | 14.1µM* | x
CN(Cc1ccccc1)CC1CCCN(CCc2ccccc2F)C1 (stereo not given) | u | u | -11.9% | 3.8% | u | 16.1%
O=C(CCC(=O)N1CCOc2ccc(Cl)cc21)NCc1ccccc1 | -13.8% | 11.7µM* | i | -2.3% | -15.1% | -2.4%
CCCCn1c(SCC(=O)Nc2ccc(C)c(S(=O)(=O)N3CCOCC3)c2)nnc1C(CC)N(C)C (stereo not given) | u | -9.2% | -29.3% | -18.6% | 4.2% | x
O=C(CSc1nc2ccccc2n1CC(=O)N1CCCCC1)N1CCCCC1 | -9.2% | -12.0% | i | 3.9% | 5.8% | 1.7%
COc1cc(/C=C(\C#N)c2nc3ccccc3s2)cc([N+](=O)[O-])c1O | 19.5% | 9.28µM* | -10.2% | -1.7% | 1.0% | x
COc1ccc(OC)c(/C=N/NC(=O)Cn2ccnc2C)c1 | -4.5% | 47.0% | x | x | u | 0.6%
O=C(Nc1cccc(C(F)(F)F)c1)C(Sc1n[nH]c(=O)[nH]c1=O)c1ccccc1 (stereo not given) | -21.3% | u | -2.0% | -4.8% | 5.6% | 1.5%
CCC1(C2CCN(C(=O)c3cc(C)cc(C)c3)CC2)NC(=O)N(CCc2scnc2C)C1=O (stereo not given) | x | x | -22.0% | -7.2% | x | x
CC1CCN(c2c(NCc3ccc(C(=O)NCCc4ccc(Cl)cc4)cc3)c(=O)c2=O)CC1 | u | 8.28µM* | u | -27.9% | -3.0% | -4.8%
CN(C)CCNC=C(C(=O)Nc1ccc(Cl)cc1Cl)C(=O)Nc1ccc(Cl)cc1Cl | 3.29µM* | 1.85µM* | i | -17.4% | u | 3.3%
